rCAG RNA binder – binders of r(CAG) RNA repeats, primary screen, biochemical, fluorescence. r(CAG) RNA repeat, TO-PRO-1 dye displacement fluorescence. 370,000 compounds, 1.3% hits. inhibition, % at 3 µM;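 active = inhibition above the plate cutoff, the mean of all test compounds on that plate plus 3 SD, cut at about 35% in these data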;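 note: higher means more dye released from RNA so lower well fluorescence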
ABHD5-PLIN5 inh – ABHD5-PLIN5 interaction inhibitors, primary screen, cell lysate, split luciferase complementation, luminescence. 360,000 compounds, 0.78% hits. Split G. princeps luciferase complementation, 4 h. inhibition, % at 4 µM. Perilipin-5 (Homo sapiens) + 1-acylglycerol-3-phosphate O-acyltransferase ABHD5 (Homo …;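 active = inhibition above the mean inhibition across every tested compound plus 3 SD, cut at about 22% in these data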
TLR4 MyD88 comp – inhibitors of TLR4-MyD88 association in cells, primary screen, cell-based, HeLa CL3-4, BLA complementation, FRET ratio | Toll-like receptor 4 (Homo sapiens) + Myeloid differentiation primary response protein … | AID 861, 2007 | HeLa CL3-4 TLR4/MyD88 BLA complementation | 200,000 compounds, 0.18% hits | inhibition, % at 8.4 µM; in the data active = inhibition above about 25%
NOD2-RIPK2 inh – NOD2-RIPK2 binding disruptors in cells, primary screen, fluorescence, CHO cells, BLA complementation; Receptor-interacting serine/threonine-protein kinase 2 (Homo sapiens), O43353; CCF4 ratio; inhibition, % at 4.98 µM; 360,000 compounds, 0.38% hits; AID 624267, 2012; in the data active = inhibition above about 21%
PRMT1 inh – PRMT1 methyltransferase inhibitors, primary screen, biochemical, fluorescence polarization. Protein arginine N-methyltransferase 1 (Homo sapiens), Q99873. recombinant PRMT1, activity-based probe fluorescence polarization. inhibition, % at 2.79 µM. 370,000 compounds, 1.3% hits;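 active = inhibition above about 21% made by adding two undisclosed values, limit read from the data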
TLR9-MyD88 inh – inhibitors of TLR9-MyD88 association in cells, primary screen, cell-based, CHO, BLA complementation, fluorescence. Toll-like receptor 9 (Homo sapiens) + Myeloid differentiation primary response protein …. CCF4 FRET ratio. inhibition, % at 4.98 µM. 340,000 compounds, 0.21% hits. AID 504734, 2011;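 active = inhibition above the mean over all tested compounds plus 3 SD, cut at about 21% in these data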
ABHD5 PLIN5 conf – ABHD5-PLIN5 interaction inhibitors, confirmation, biochemical, luminescence; shares compounds with ABHD5-PLIN5 inh; inhibition, % at 4 µM; 2,200 compounds, 67% hits; AID 651612, 2012; in the data active = inhibition above about 23%
HNF4 split-luc – HNF4 dimerization inhibitors, counter-screen for ABHD5-PLIN5 interaction inhibitor project, biochemical, split-luciferase complementation, luminescence; shares compounds with ABHD5-PLIN5 inh; inhibition, % at 4 µM; 2,200 compounds, 77% hits; AID 651674, 2012;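 active = mean inhibition across replicate wells exceeding the computed hit threshold, cut at about 13% in these data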;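 note: light from luciferase halves that rejoin when HNF4 fusion proteins dimerize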
NOD2-RIPK2 conf – NOD2-RIPK2 binding disruptors, retest, confirmation, fluorescence, CHO cells, BLA complementation, triplicate; shares compounds with NOD2-RIPK2 inh; CCF4 FRET; inhibition, % at 4.98 µM; 1,200 compounds, 70% hits; AID 624370, 2012;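 active = mean inhibition across replicates above a set limit taken from the earlier primary screen, cut at about 21% in these data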
NOD2 BLA counter – hits BLA reporter in NOD2-RIPK2 inhibitor counterscreen | AID 624371 | 1,200 compounds, 57% hits | shares compounds with NOD2-RIPK2 inh | inhibition, % at 4.98 µM | CHO BLA reporter, CCF4 FRET ratio;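 active = mean inhibition above the low-control mean inhibition plus three low-control SD, cut at about 11% in these data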
A number is an active result; - = inactive; . = not tested or not shown. Compounds with a hit are over-represented: about 3.3% of the library has one in this group of screens.

SMILES	rCAG RNA binder	ABHD5-PLIN5 inh	TLR4 MyD88 comp	NOD2-RIPK2 inh	PRMT1 inh	TLR9-MyD88 inh	ABHD5 PLIN5 conf	HNF4 split-luc	NOD2-RIPK2 conf	NOD2 BLA counter
O=C1C(=C(c2ccccc2)N2CCOCC2)Cc2ccccc21	-	82	.	84	-	-	97	95	85	-
C=C1C(=O)[C@]23C[C@H]1CC[C@H]2[C@]1(C)[C@@H](OC(C)=O)CC[C@@](C)(C(=O)OC)[C@H]1C[C@@H]3OC(C)=O	-	56	.	59	-	.	71	98	56	-
Cc1ccc(C2=C(O)C(=O)C(c3ccc(C)cc3)=C(O)C2=O)cc1	-	-	.	-	-	-	.	.	.	.
Cc1ccc(N2CC(C(=O)Nc3c(C)n(C)n(-c4ccccc4)c3=O)CC2=O)cc1 (centres undefined)	-	-	-	-	-	-	.	.	.	.
OCC1OC(C(N=Nc2ccccc2)=NNc2ccccc2)C(O)C1O (centres undefined)	-	.	.	.	-	.	.	.	.	.
O=C1C(Br)=C(c2ccccc2)C(c2ccccc2)=C1c1ccccc1	.	-	.	-	.	-	.	.	.	.
COc1cc(N2C(=O)C=CC2=O)c(OC)cc1Cl	-	39	.	51	90	-	44	104	80	23
Cc1ccc(S(=O)(=O)N2C[C@H]3C(=O)C[C@@H](c4ccc(Cl)cc4)N(S(=O)(=O)c4ccccc4C)[C@H]3C[C@H]2c2ccccc2)cc1	-	-	.	-	-	-	.	.	.	.
C=CCOc1cccc(C(=O)/C=C2/C(=O)Nc3ccccc32)c1	-	65	.	41	-	-	80	90	39	-
Clc1nssc1=Nc1ccccc1	.	-	-	-	.	-	.	.	.	.
Cc1nc2c(C(=O)O)cnn2c(C)c1Cc1ccccc1F	-	-	.	-	-	-	.	.	.	.
Cc1ccc(-c2nc(Nc3ccc(O)cc3)c3ccccc3n2)cc1	-	-	.	-	-	-	.	.	.	.
CC1=NNC(=O)/C1=C\c1cn(-c2ccccc2)nc1-c1ccccc1	-	74	-	54	-	-	99	101	60	-
O=[N+]([O-])c1ccc(S(=O)(=O)c2ccccc2)nc1	-	54	.	78	29	-	57	109	54	13
O=C(NCc1cccnc1)/C(=C\c1ccc(-c2ccc(Br)cc2)o1)S(=O)(=O)c1ccccc1	-	73	-	33	-	-	93	83	30	-
C=C1C(=O)[C@]23C[C@H]1CCC2[C@@]1(C)C(C[C@@H]3O)[C@](C)(C(=O)OC)CC[C@@H]1OC(C)=O (some centres undefined)	-	78	.	93	24	.	85	109	93	22
CCCCNC(=O)c1nc(C2CCN(S(=O)(=O)c3ccc(S(C)(=O)=O)cc3)CC2)oc1-c1ccccc1	-	-	.	-	-	.	.	.	.	.
Cc1ccc(NN2C(=O)C=C(c3ccc(Cl)cc3)C2=O)cc1	-	95	-	51	-	-	101	107	82	11
CC(C)c1nnc(NC(=O)CCS(=O)(=O)c2nc(-c3cccs3)cc(C(F)(F)F)n2)s1	-	37	-	41	-	-	76	89	-	-
Fc1ccccc1/C=N/n1c(C2CCCCC2)n[nH]c1=S	-	-	.	-	-	-	.	.	.	.
COc1cccc(/C=C2/SC(=S)N(CCCC(=O)Nc3ccc(O)cc3)C2=O)c1	-	-	.	-	-	-	.	.	.	.
CC(O)(CC(=O)CC(=O)c1ccccc1)c1ccccc1 (centres undefined)	-	-	.	-	-	-	.	.	.	.
Cc1[nH]nc(-c2cccnc2)c1N=NN(C)C	-	62	.	37	-	-	73	79	-	-
O=C(/C=C/c1cc(Br)ccc1O)c1ccco1	-	82	.	21	-	-	98	97	-	-
COc1ccc(C(=S)N2CCNCC2)cc1	-	-	-	-	-	-	.	.	.	.
SMILES	rCAG RNA binder	ABHD5-PLIN5 inh	TLR4 MyD88 comp	NOD2-RIPK2 inh	PRMT1 inh	TLR9-MyD88 inh	ABHD5 PLIN5 conf	HNF4 split-luc	NOD2-RIPK2 conf	NOD2 BLA counter
O=C(NCc1cccnc1)/C(=C/c1ccc(-c2ccc(Cl)cc2)o1)S(=O)(=O)c1ccccc1	-	80	-	41	-	-	97	88	36	-
Cn1c2ccccc2c2ncn(Cc3ccco3)c(=O)c21	-	-	-	-	-	-	.	.	.	.
Cc1ccc(-c2cc(C(F)F)nc(S(C)(=O)=O)n2)cc1	-	25	-	23	-	-	45	51	-	-
Cc1nc([N+](=O)[O-])c(Br)n1Cc1ccc(Cl)c(Cl)c1	-	24	-	23	-	-	35	38	43	-
COc1ccc(-c2cccc(NS(=O)(=O)c3cc([N+](=O)[O-])ccc3C)c2)nn1	-	-	.	-	-	-	.	.	.	.
O=C(O)c1cccc(Nc2nc(-c3ccc([N+](=O)[O-])cc3)nc3ccccc23)c1	-	-	.	-	-	-	.	.	.	.
O=C(CC1CC2CCC1C2)N1CCN(S(=O)(=O)c2ccc(C(F)(F)F)cc2)CC1 (centres undefined)	-	-	.	-	-	-	.	.	.	.
Nn1c(SCC(=O)Nc2cccc(Br)c2)nnc1C1CC1	-	-	.	-	-	-	.	.	.	.
O=C(Nc1ccc2nc3n(c(=O)c2c1)CCCCC3)c1c(F)ccc([N+](=O)[O-])c1F	-	36	.	23	-	-	61	56	23	-
CN(C)CCC(=O)N1C/C(=C/c2ccccc2)C(=O)/C(=C\c2ccccc2)C1	-	96	.	61	-	-	103	106	55	-
COc1ccc(Cl)c2sc(N(CCN(C)C)C(=O)CCS(=O)(=O)c3ccc(C)cc3)nc12	-	-	.	-	-	-	.	.	.	.
Cc1ccc(NC(=O)C2(C)CCN2Cc2ccccc2OC(F)F)cc1 (centres undefined)	-	-	.	-	-	.	.	.	.	.
Cc1ccc(S(=O)(=O)c2ccc([N+](=O)[O-])cn2)cc1	-	49	.	70	34	-	75	112	54	-
O=C1C=CC2C3C(=O)N(c4ccccc4)C(=O)C3C1N2Cc1ccccc1 (centres undefined)	-	90	.	68	24	-	100	103	75	-

Bioassay records as filed in PubChem.
